Structures are written as SMILES. Inconclusive results are not listed. Activity calls are given as the source filed them. How the source made its calls: active means hit-call score of the fitted dose curve at least 0.9, where 1 is the maximum; inconclusive means response in the unintended direction; inactive means score below 0.9.

Read-out in this test: Cytochrome P450 2C9 (Homo sapiens) (UniProt P11712)
Nature of the test: CLD_CYP2C9_24hr: CellzDirect (CLD) Gene Expression Assay for xenobiotic metabolism (CYP2C9) at 24 hours (AID 2283688). Here is the method:
CLD_24hr is a cell-based, multiplexed-readout assay that uses hepatocyte, a human liver primary cell, with measurements taken at 24 hours after chemical dosing in a 96-well plate.CLD_CYP2C9_24hr is one of 16 assay component(s) measured or calculated from the CLD_24hr assay. It is designed to make measurements of mRNA induction, a form of inducible reporter, as detected with chemiluminescence signals by Quantitative Nuclease Protection Assay (qNPA) technology.Data from the assay component CLD_CYP2C9_24hr was analyzed at the endpoint, CLD_CYP2C9_24hr, in the positive analysis fitting direction relative to DMSO as the negative control and baseline of activity. Using a type of inducible reporter, gain-of-signal activity can be used to understand changes in the reporter gene as they relate to the gene CYP2C9. Furthermore, this assay endpoint can be referred to as a primary readout. To generalize the intended target to other relatable targets, this assay endpoint is annotated to the cyp intended target family, where subfamily is xenobiotic metabolism.
Human hepatocyte cultures were treated daily for two consecutive days with fresh dosing solutions containing appropriate concentrations of the 320 ToxCast chemicals (chemical identities were blinded to CellzDirect and other ToxCast collaborators), vehicle control (0.2% DMSO), and positive control inducers as summarized in Table 1. Due to the large number of treatment groups and chemicals examined, the ToxCast chemicals were divided into two groups (spanning two independent cultures of hepatocytes from separate donor preparations (Hu778: ToxCast plates 1 and 2; Hu776: ToxCast plates 3 and 4). Each preparation of human hepatocyte cultures was treated with respective vehicle control, medium only control, set of six positive controls/reference chemicals for the five hepatic receptor pathways, and a subset of eight of the ToxCast chemicals (indoxacarb, pyrithiobac-sodium, norflurazon, cyhalofop-butyl, methomyl, thiram, acetochlor, and propiconazole). These replicate data, coupled with internal replicates designed within the blinded ToxCast chemical library, provided additional data to evaluate interindividual differences between hepatocyte preparations and their potential impact on chemical profiles.Cell morphology and integrity were evaluated using phase-contrast microscopy as an indicator of hepatocyte cell health (Tyson & Green, 1987). Cultures for each treatment group (i.e., media, vehicle [0.2% DMSO], positive control inducers [multiple concentrations], and the ToxCast chemicals [multiple concentrations]) were observed and cell morphology was assessed relative to vehicle control cultures at each harvest time point (0, 6, 24, or 48 h). […] Images were evaluated at the conclusion of the study to assess changes in cell integrity and account for the effects of chemical exposure on uncharacteristic changes in concentration-dependent gene expression profiles. The results from these determinations of apparent cytotoxicity were annotated (yes/no) alongside the corresponding qNPA data for reference.At the conclusion of each treatment period, hepatocyte cultures (96-well) were washed with 1 volume of HBSS, lysed by addition of 25 ul ArrayPlate lysis buffer (HTG, Tucson, AZ), and 70 ul/well of Denaturation Oil, denatured by incubation at 95C for 10 min, and frozen at approximately -70C until analysis by nuclease protection assay (qNPA) (Roberts et al., 2007). For qNPA analysis, cell lysates were thawed at 50C for approximately 30 min, qNPA probes were added, and samples were incubated at 95C for 10 min to begin the detection process by denaturing the target RNA, dissociating the duplexes and secondary structure hybridization. At the conclusion of the hybridization period, S1 nuclease reagent was added to each sample to digest all nonprotected nucleotides at 50C for 60-90 min. […]
For the molecule `CCCCNC(=O)OCC#CI`, the molecule was classed as inactive. With `COc1ccc(C(c2ccc(OC)cc2)C(Cl)(Cl)Cl)cc1`, the outcome was inactive. As for `COC(=O)N(OC)c1ccccc1COc1ccn(-c2ccc(Cl)cc2)n1`, the result was inactive. To `CC1=C(C(=O)Nc2ccccc2)SCCO1` belongs “inactive”; to `Oc1ccccc1-c1ccccc1`, “inactive”.

`Cc1cc(Cl)ccc1OCC(=O)O`: the result was inactive. `CCCCOC(=O)c1ccccc1C(=O)OCCCC`: the molecule was classed as inactive.

Consider `CCON=C(CC)C1=C(O)CC(c2c(C)cc(C)cc2C)CC1=O` (centres undefined), for which the result was inactive.

`COP(=S)(OC)Oc1nc(Cl)c(Cl)cc1Cl`: the molecule was called inactive. To `CCOC(=O)CC(SP(=S)(OC)OC)C(=O)OCC` (centres undefined) belongs “inactive”; to `COc1nc(C)nc(NC(=O)NS(=O)(=O)c2ccccc2Cl)n1`, “inactive”. Turning to `N#CC(CCc1ccc(Cl)cc1)(Cn1cncn1)c1ccccc1` (centres undefined), the call was inactive. Regarding `COC(=O)C(C)Oc1ccc(Oc2ccc(Cl)cc2Cl)cc1` (centres undefined), the molecule was called inactive.

For the molecule `CS/C(C)=N/OC(=O)N(C)SN(C)C(=O)O/N=C(\C)SC`, the molecule was classed as inactive. Next, `CCCN(CCC)c1c([N+](=O)[O-])cc(S(N)(=O)=O)cc1[N+](=O)[O-]`: “inactive”; `C=CCC1=C(C)[C@@H](OC(=O)[C@@H]2[C@@H](C=C(C)C)C2(C)C)CC1=O`: “inactive”; `O=C(O)COc1nc(Cl)c(Cl)cc1Cl`: “inactive”. As to `C#CCOS(=O)OC1CCCCC1Oc1ccc(C(C)(C)C)cc1` (centres undefined), the molecule was called inactive. For the molecule `COc1nc(NC(C)C)nc(NC(C)C)n1`, the outcome was inactive. For the molecule `CNC(=O)ON=CC(C)(C)SC`, the call was inactive. As to `CC(Oc1ccc(Cl)cc1Cl)C(=O)O` (centres undefined), the molecule was called inactive.

In the case of `COC(=O)c1ccccc1C(=O)OC`, the molecule was classed as inactive.

On to `CCNc1nc(Cl)nc(NCC)n1`, for which the call was inactive. With `COP(N)(=O)SC` (centres undefined), the call was inactive. Take `C=CC1(C)OC(=O)N(c2cc(Cl)cc(Cl)c2)C1=O` (centres undefined): the molecule was classed as inactive. Turning to `CCOC(=O)C(Cl)Cc1cc(-n2nc(C)n(C(F)F)c2=O)c(F)cc1Cl` (centres undefined), the result was inactive. For `COc1nc(C)nc(NC(=O)NS(=O)(=O)c2ccccc2CCC(F)(F)F)n1`, the molecule was classed as inactive. `CO/C=C(/C(=O)OC)c1ccccc1Oc1cc(Oc2ccccc2C#N)ncn1`: the molecule was called inactive. Consider `CCCCC(CC)COC(=O)c1ccccc1C(=O)OCC(CC)CCCC` (centres undefined), for which the molecule was classed as inactive.

The values above are taken from PubChem BioAssay (EPA / NIEHS).
